Hits are enriched below; roughly 11% of the tested compounds scored in any of these assays.
NIH3T3 tox: cytotoxic compounds in NIH 3T3 cells. NIH 3T3 viability, CellTiter-Glo ATP luminescence, 48-72 h. Potency, µM (series often up to 96.7 µM), inactives show at the top dose activity change, negative = cytotoxicity, actives largely listed as inhibitors. 94,000 tested, 4.3% active. AID 1345082; further: nearly all actives have a fitted effect of over 55% in size
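Cytotoxicity is measured as loss of cellular ATP: NIH 3T3 cells (400/well) are exposed to compound for 48 or 72 hr at 37 °C, then CellTiter-Glo luminescence is imaged after 10 min at room temperature.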
HEK cytotox: cytotoxic compounds in HEK 293 cells | HEK 293 viability, ATP luminescence (CellTiter-Glo), 48-72 h | 94,000 tested, 6.6% active | Potency, µM (series often up to 115 µM), inactives show top-dose activity change, negative = cytotoxicity, hits mostly inhibitors; further: nearly all actives have a fitted effect of over 60% in size
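CellTiter-Glo luminescence (cellular ATP) was read after 48 or 72 hr of compound exposure at 37 degree Celsius. Cells were HEK 293 plated at 250 cells/well.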
hNpr1 antagonist: human Npr1 receptor antagonism; 76,000 tested, 1.6% active; HEK293 hNpr1 GloSensor cGMP, ANP-stimulated luminescence; AID 1347048; Potency, µM (series often up to 46.3 µM), for inactives: top-dose activity change, negative = inhibition, hits mostly inhibitors; P16066; calls by dose curve; further: nearly all actives have a fitted effect of over 60% in size
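HEK293 cells stably expressing human Npr1 and cGMP GloSensor pGS-40F, loaded 2 h with 2% GloSensor reagent, given compound 30 min at room temperature. Luminescence read before and 20 min after 0.1 nM hNppA.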
FLuc inh: blocks purified firefly luciferase enzyme activity; P08659; purified P. pyralis luciferase, luminescence, biochemical; Potency, µM (titrated, usually from 115 µM), usual class: inhibitors; 76,000 tested, 2.5% active; further: nearly all actives have a fitted effect of over 65% in size
Target sequence (P08659 whole entry, looked up): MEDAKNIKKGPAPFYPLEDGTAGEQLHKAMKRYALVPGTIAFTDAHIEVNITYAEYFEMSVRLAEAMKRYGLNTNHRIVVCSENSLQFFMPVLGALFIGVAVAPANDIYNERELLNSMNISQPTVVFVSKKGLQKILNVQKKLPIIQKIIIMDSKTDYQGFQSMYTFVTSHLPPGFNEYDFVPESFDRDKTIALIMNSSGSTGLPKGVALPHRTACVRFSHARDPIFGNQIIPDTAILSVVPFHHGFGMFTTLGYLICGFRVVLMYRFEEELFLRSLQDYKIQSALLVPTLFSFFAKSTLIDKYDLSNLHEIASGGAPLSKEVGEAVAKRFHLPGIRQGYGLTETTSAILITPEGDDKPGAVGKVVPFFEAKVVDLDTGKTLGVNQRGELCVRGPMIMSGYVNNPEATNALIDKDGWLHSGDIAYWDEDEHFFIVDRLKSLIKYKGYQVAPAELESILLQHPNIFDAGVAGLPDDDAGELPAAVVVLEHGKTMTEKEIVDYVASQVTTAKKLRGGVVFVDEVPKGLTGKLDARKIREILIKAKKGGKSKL
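Luminescence read by CCD imaging after purified firefly luciferase (10nM final) was added to substrate buffer holding 10uM D-luciferin and 10uM ATP, pH 7.5, pre-dosed with compound.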
* marks the source's active call; other numbers are inactive results; i = inactive; ? = inconclusive; / = no result shown; [ ] = remark or other dose. Unless noted, the call rests on the fitted dose curve; in most records, active means well fitted curve in the direction sought with a large enough effect; inconclusive means small, poorly fitted or top-dose-only effect, or another doubt; inactive means no such curve, though single readings can be large; an effect the other way counts as inactive or inconclusive. On the % scale 0 is the no-effect control and ±100 the full control effect; potency means the concentration at half of the fitted maximal effect.

SMILES	NIH3T3 tox	HEK cytotox	hNpr1 antagonist	FLuc inh
Cc1nn2c(c1-c1ccccc1C(C)C)N(Cc1ccc(C(=O)O)s1)CCC2	?	?	-8%[70.6 µM]	i
Oc1cccc(-c2cc(-c3cccnc3)c3cncn3c2)c1	25µM*	56µM*	-27%[70.6 µM]	?
CN(C)c1ccc2ncc(Nc3ccc(Cl)cn3)n2n1	112µM*	?	-17%[70.6 µM]	i
O=C(NCc1ccncc1)[C@@H]1C[C@@H](c2ccc(F)cc2)N(CCOc2ccccc2)C1	?	?	-15%[70.6 µM]	i
C=CCn1cc2c3c(cccc31)[C@H](CC(C)C)N[C@H](C(=O)NCc1ccccc1)C2	?	?	-17%[70.6 µM]	i
COC[C@@H]1CN(C(=O)c2cccc(C#N)c2)C[C@H]1c1nc(C2CC2)no1	?	?	2%	i
O=C(NC1CCCN(c2cc(-c3ccc(F)cc3)[nH]n2)C1)c1cccc(Br)c1 (stereo not given)	?	32µM*	-26%	i
CC#CCn1cc2c3c(cccc31)[C@H](CC(C)C)N[C@H](C(=O)NCCNC(C)=O)C2	?	100µM*	-2%[70.6 µM]	i
Cc1ccc(Nc2ccnc(N3CCCC3C(=O)N3CCN(Cc4ccccc4)CC3)n2)cc1 (stereo not given)	35µM*	14µM*	/	/
O=C(NC1CCN(Cc2ccc(-c3ccsc3)cc2)C1)c1ccccc1Cl (stereo not given)	?	45µM*	/	/
O=C1N2CCCC2CN1C1CCN(Cc2ccc(OC(F)(F)F)cc2)CC1 (stereo not given)	?	40µM*	?	i
Cc1noc(C)c1-c1cc2c(cc(C)n2C)c(N2CCN(c3ccccn3)CC2)n1	45µM*	63µM*	3%[70.6 µM]	i
COC1CCC12CCN(C(=O)CCCc1ccccc1)CC2 (stereo not given)	-28%	-23%	/	/
O=c1cc(-c2cccnc2)oc2c(-c3cn[nH]c3)nccc12	8.9µM*	-23%[230 µM]	1%[70.6 µM]	i
COc1ccc(C(=O)N2CCC(Cc3nc(C(C)C)no3)CC2)cc1	?	?	?	i
COc1ccccc1-c1ccc(CN2CCC(NC(=O)Cc3ccc(F)cc3)C2)cc1 (stereo not given)	40µM*	40µM*	/	/
O=C1CCN(C(=O)c2cccnc2)CCCC(C(=O)NCCCc2ccccc2)CCN1 (stereo not given)	1%	-1%	4%	i
Cn1ncc(N2CCCC(CC(=O)NCCC3=CCCCC3)C2)cc1=O (stereo not given)	-13%	-5%	2%	i
O=C(c1ccoc1)N1CCC(Cc2nc(C3CCOCC3)no2)CC1	-13%	-5%	-15%	i
COc1cc(OC)c(-c2nc3ccc(-c4ccc(OC)c(OC)c4OC)cc3o2)cc1OC	32µM*	?	-21%	i
COc1cccc(CN2C[C@@H]3C(=O)N(Cc4ccc5c(c4)OCO5)C(=O)[C@@H]3C2)c1OC	-28%	?	-23%	i
COCc1ccc(C(=O)NCc2cc(C)cc3c(C)c(C)[nH]c23)o1	?	?	-1%	i
CN1c2cc(C(=O)Nc3ccc(F)c(Cl)c3)ccc2C(=O)N2CCCCC21 (stereo not given)	?	?	0%	i
Cc1ccc(C2=NC3(CCN(C(=O)c4sccc4C)CC3)ON2)cc1	-5%	-11%	-19%	?
CCC(C)NC(=O)N1CC(Oc2cccc(-c3nc(C)no3)c2)C1 (stereo not given)	-21%	?	-6%	i
SMILES	NIH3T3 tox	HEK cytotox	hNpr1 antagonist	FLuc inh
O=C(NCc1ccccc1)c1ccccc1OC1CN(Cc2cccc(C(F)(F)F)c2)C1	13µM*	25µM*	/	/
COCCCNc1ccnc(-c2nnc(C)n2-c2ccccc2)c1	100µM*	-10%[172 µM]	-14%[70.6 µM]	i
COc1ccc(C(=O)N2CCOCC3(CN(Cc4cc(F)ccc4F)C3)C2)cc1OC	?	112µM*	9%[70.6 µM]	i
Cc1nc(-c2ccc(F)cc2)n(CC(=O)Nc2ccccc2)c(=O)c1CCO	-19%	45µM*	1%	i
COc1ccccc1C(=O)N1CCCn2nc(C)c(-c3ccccc3Oc3ccccc3)c21	?	100µM*	-3%[70.6 µM]	i
COc1ccc(-c2noc(CCCC(=O)N3CCCn4nc(-c5ccc(F)cc5)cc4C3)n2)cc1OC	?	32µM*	/	/
CN(C)Cc1ccc(-c2cc3c(ccn3Cc3cccnc3)c(C3=CCOCC3)n2)cc1	25µM*	56µM*	-9%[70.6 µM]	i
OCc1cccc(-c2cc(-c3ccncc3)c3cncn3c2)c1	13µM*	25µM*	-13%[70.6 µM]	i
COc1ccc(-n2nc(C)c([C@@H]3C=C[C@@H](NC(=S)NCC(C)C)C3)c2C)cc1	?	28µM*	28µM*	16µM*
CCC(CC)C(=O)N1CCC2(CCc3nn(CCOC)c(=O)n3CC2)CC1	-11%	i	/	/
Cc1cc2nc3n(c(=O)c2n1CC(=O)N1CCCc2ccccc21)CCCC3	-18%	-22%	1%	i
CSc1ccc(NC(=O)c2cc3c(s2)CN(C2CC2)C3)cc1	?	?	11µM*	?
COC(=O)[C@@H]1Cc2c([nH]c3ccccc23)[C@H]2C[C@H](NCc3cccs3)C[C@@H](c3ccc(F)cc3)N21	22µM*	28µM*	1%	i
CC(C)Cc1ccc(S(=O)(=O)N2CCCC(Cn3cnc4cccnc43)C2)cc1 (stereo not given)	?	45µM*	-22%	i
COc1ccc(C(=O)N2CCOCC3(CN(Cc4ccc(F)c(Cl)c4)C3)C2)cc1OC	-29%	?	1%	i
CN1CCCCCC(O)c2cc(C(=O)NC3CCN(Cc4ccccc4)CC3)ccc21 (stereo not given)	?	11µM*	?	i
Cc1noc(C)c1CC(=O)N[C@@H]1CN(c2ccccn2)C[C@H]1CN(C)C	i	i	1%	i
N#Cc1ccc(CN2CCCCCNC(=O)[C@@H]3CCC[C@@H]32)cc1	?	79µM*	-9%	i
c1cncc(-c2ccnc3nc(CCC4CCCC4)nn23)c1	?	?	5%	i
O=C1CC2(CCN(Cc3ccc(C(F)(F)F)cc3)CC2)Oc2ccccc2N1c1ccccc1	25µM*	20µM*	-29%	i
CCc1nc(-c2ccc(OC3CCN(C(=O)c4sc(C)nc4C)C3)cc2)no1 (stereo not given)	?	45µM*	-20%	i
COCCCNC(=O)C1(C)CN(Cc2ccccc2)Cc2ccc(NCC(C)C)nc21 (stereo not given)	?	89µM*	5%[70.6 µM]	i
COc1ccc(-c2nc(C3CC3)nc3c2CCN([S+](=O)([O-])c2cccs2)CC3)cc1	?	-25%	/	/
COc1cccc(-c2cccc(CCOc3cnc4c(ccn4CC(=O)O)c3)c2)c1	?	?	3%[70.6 µM]	i
COc1cccc(-c2nc(N3CCCCC3)ncc2C(=O)O)c1	?	5%	0%	i
COCC(=O)N1CCCC1C(=O)N1CCC(c2ccccc2)CC1 (stereo not given)	-8%	-3%	/	/
Cc1ncoc1C(=O)N1CC(F)(F)C[C@H]1c1nc(C2CC2)no1	-2%	1%	5%	i
CC(C)(C)c1nc(C(=O)NCc2cccnc2)n2ccncc12	-24%	-7%	/	/

Source: PubChem
